# Measurements from PubChem BioAssay AID1159580 (chemical genetic matrix, 2015).
# Where “and” joins values, the source holds several entries; their conditions need not be identical. Equal entries are not always repeated. Among all 5,500 compounds or so, about 2,000 (36%) were called active. Not shown: some 18% with an inconclusive outcome. Rule as the data show it: active = normalized growth mostly below about 0.91 (no sharp cut-off); inconclusive = no clear call, values can overlap the other calls; inactive = mostly above about 0.92. The list shows a part of the results.
# Experiment: chemical genetic growth profiling, strain panel (AID 1159580);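 also: tested at 20 µM; growth read once vehicle control cultures reached saturation at 30 °C; 1 = growth at the plate median or of vehicle wells; lower values mean less growth of the strain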
# Details: growth OD
smiles,measurement,setting,value
COc1ccc2oc(-c3ccccc3)c(OC)c(=O)c2c1,normalized growth,"S. cerevisiae deletion strains, locus YAL013W, strain DEP1, stronger effect = lower value",0.903 (active)
same,normalized growth,"S. cerevisiae deletion strains, locus YBR021W, strain FUR4, stronger effect = lower value",0.925 (inactive)
same,normalized growth,"S. cerevisiae deletion strains, locus YBR229C, strain ROT2, stronger effect = lower value",0.929 (inactive)
same,normalized growth,"S. cerevisiae deletion strains, locus YCL029C, strain bik1, stronger effect = lower value",0.906 (active)
same,normalized growth,"S. cerevisiae deletion strains, locus YDL035C, strain GPR1, stronger effect = lower value",0.846 (active)
same,normalized growth,"S. cerevisiae deletion strains, locus YDL074C, strain BRE1, stronger effect = lower value",0.71 (active)
same,normalized growth,"S. cerevisiae deletion strains, locus YDL101C, strain DUN1, stronger effect = lower value",0.888 (active)
same,normalized growth,"S. cerevisiae deletion strains, locus YDL134C, strain PPH21, stronger effect = lower value",0.828 (active)
same,normalized growth,"S. cerevisiae deletion strains, locus YDL185W, strain tfp1, stronger effect = lower value",0.923 (inactive)
same,normalized growth,"S. cerevisiae deletion strains, locus YDL192W, strain arf1, stronger effect = lower value",0.858 (active)
same,normalized growth,"S. cerevisiae deletion strains, locus YDR101C, strain arx1, stronger effect = lower value",0.887 (active)
same,normalized growth,"S. cerevisiae deletion strains, locus YDR150W, strain NUM1, stronger effect = lower value",0.944 (inactive)
same,normalized growth,"S. cerevisiae deletion strains, locus YDR162C, strain NBP2, stronger effect = lower value",0.719 (active)
same,normalized growth,"S. cerevisiae deletion strains, locus YDR318W, strain mcm21, stronger effect = lower value",0.808 (active)
same,normalized growth,"S. cerevisiae deletion strains, locus YDR388W, stronger effect = lower value",0.892 (active)
same,normalized growth,"S. cerevisiae deletion strains, locus YDR502C, strain sam2, stronger effect = lower value",0.867 (active)
same,normalized growth,"S. cerevisiae deletion strains, locus YEL061C, strain CIN8, stronger effect = lower value",0.938 (inactive)
same,normalized growth,"S. cerevisiae deletion strains, locus YER110C, stronger effect = lower value",0.861 (active)
same,normalized growth,"S. cerevisiae deletion strains, locus YER155C, strain BEM2, stronger effect = lower value",0.926 (inactive)
same,normalized growth,"S. cerevisiae deletion strains, locus YER167W, strain BCK2, stronger effect = lower value",0.801 (active)
same,normalized growth,"S. cerevisiae deletion strains, locus YGL078C, strain dbp3, stronger effect = lower value",0.956 (inactive)
same,normalized growth,"S. cerevisiae deletion strains, locus YGL086W, strain mad1, stronger effect = lower value",0.882 (active)
same,normalized growth,"S. cerevisiae deletion strains, locus YGL248W, strain PDE1, stronger effect = lower value",0.814 (active)
same,normalized growth,"S. cerevisiae deletion strains, locus YGR078C, strain PAC10, stronger effect = lower value",0.748 (active)
same,normalized growth,"S. cerevisiae deletion strains, locus YGR135W, strain pre9, stronger effect = lower value",0.784 (active)
same,normalized growth,"S. cerevisiae deletion strains, locus YGR229C, strain SMI1, stronger effect = lower value",0.58 (active)
same,normalized growth,"S. cerevisiae deletion strains, locus YGR252W, strain gcn5, stronger effect = lower value",0.68 (active)
same,normalized growth,"S. cerevisiae deletion strains, locus YHR030C, strain SLT2, stronger effect = lower value",0.674 (active) and 0.934 (inactive)
same,normalized growth,"S. cerevisiae deletion strains, locus YHR079C, strain IRE1 (second series), stronger effect = lower value",0.828 (active)
same,normalized growth,"S. cerevisiae deletion strains, locus YHR079C, strain IRE1, stronger effect = lower value",0.926 (inactive)
same,normalized growth,"S. cerevisiae deletion strains, locus YHR094C, strain hxt1, stronger effect = lower value",0.936 (inactive)
same,normalized growth,"S. cerevisiae deletion strains, locus YHR129C, strain ARP1, stronger effect = lower value",0.874 (active)
same,normalized growth,"S. cerevisiae deletion strains, locus YHR200W, strain rpn10, stronger effect = lower value",0.897 (active)
same,normalized growth,"S. cerevisiae deletion strains, locus YIL066C, strain RNR3, stronger effect = lower value",0.882 (inactive)
same,normalized growth,"S. cerevisiae deletion strains, locus YIL073C, strain SPO22, stronger effect = lower value",0.803 (inactive)
same,normalized growth,"S. cerevisiae deletion strains, locus YIL125W, strain kgd1, stronger effect = lower value",0.956 (inactive)
same,normalized growth,"S. cerevisiae deletion strains, locus YIR030C, strain dcg1, stronger effect = lower value",0.879 (active)
same,normalized growth,"S. cerevisiae deletion strains, locus YJL095W, strain BCK1, stronger effect = lower value",0.426 (active) and 0.93 (inactive)
same,normalized growth,"S. cerevisiae deletion strains, locus YJL134W, strain LCB3, stronger effect = lower value",0.946 (inactive)
same,normalized growth,"S. cerevisiae deletion strains, locus YJL168C, strain set2, stronger effect = lower value",0.912 (active)
same,normalized growth,"S. cerevisiae deletion strains, locus YJL187C, strain SWE1 (second series), stronger effect = lower value",0.855 (active)
same,normalized growth,"S. cerevisiae deletion strains, locus YJR043C, strain POL32, stronger effect = lower value",0.863 (inactive)
same,normalized growth,"S. cerevisiae deletion strains, locus YJR066W, strain TOR1, stronger effect = lower value",0.867 (inactive)
same,normalized growth,"S. cerevisiae deletion strains, locus YJR075W, strain HOC1, stronger effect = lower value",0.844 (active)
same,normalized growth,"S. cerevisiae deletion strains, locus YKL009W, strain mrt4, stronger effect = lower value",0.877 (active)
same,normalized growth,"S. cerevisiae deletion strains, locus YKL068W, stronger effect = lower value",0.96 (inactive)
same,normalized growth,"S. cerevisiae deletion strains, locus YKL085W, strain MDH1 (second series), stronger effect = lower value",0.945 (inactive)
same,normalized growth,"S. cerevisiae deletion strains, locus YKL085W, strain MDH1, stronger effect = lower value",0.945 (inactive)
same,normalized growth,"S. cerevisiae deletion strains, locus YKL190W, strain CNB1, stronger effect = lower value",0.922 (inactive)
same,normalized growth,"S. cerevisiae deletion strains, locus YKR001C, strain vps1, stronger effect = lower value",0.764 (active)
same,normalized growth,"S. cerevisiae deletion strains, locus YLR039C, strain RIC1, stronger effect = lower value",0.778 (inactive)
same,normalized growth,"S. cerevisiae deletion strains, locus YLR058C, strain SHM2, stronger effect = lower value",0.88 (active)
same,normalized growth,"S. cerevisiae deletion strains, locus YLR102C, strain apc9, stronger effect = lower value",0.93 (inactive)
same,normalized growth,"S. cerevisiae deletion strains, locus YLR113W, strain HOG1, stronger effect = lower value",0.937 (inactive)
same,normalized growth,"S. cerevisiae deletion strains, locus YLR262C, strain YPT6, stronger effect = lower value",0.801 (inactive)
same,normalized growth,"S. cerevisiae deletion strains, locus YLR268W, strain sec22, stronger effect = lower value",0.807 (active)
same,normalized growth,"S. cerevisiae deletion strains, locus YLR330W, strain CHS5, stronger effect = lower value",0.899 (active)
same,normalized growth,"S. cerevisiae deletion strains, locus YLR342W, strain FKS1 (second series), stronger effect = lower value",0.69 (active)
same,normalized growth,"S. cerevisiae deletion strains, locus YLR371W, strain rom2, stronger effect = lower value",0.932 (inactive)
same,normalized growth,"S. cerevisiae deletion strains, locus YLR418C, strain cdc73, stronger effect = lower value",0.592 (active)
same,normalized growth,"S. cerevisiae deletion strains, locus YML016C, strain PPZ1, stronger effect = lower value",0.919 (active)
same,normalized growth,"S. cerevisiae deletion strains, locus YML032C, strain rad52, stronger effect = lower value",0.53 (active)
same,normalized growth,"S. cerevisiae deletion strains, locus YML124C, strain tub3, stronger effect = lower value",0.924 (active)
same,normalized growth,"S. cerevisiae deletion strains, locus YMR078C, strain ctf18, stronger effect = lower value",0.805 (active)
same,normalized growth,"S. cerevisiae deletion strains, locus YMR223W, strain ubp8, stronger effect = lower value",0.83 (active)
same,normalized growth,"S. cerevisiae deletion strains, locus YMR263W, strain SAP30, stronger effect = lower value",0.838 (active)
same,normalized growth,"S. cerevisiae deletion strains, locus YMR307W, strain GAS1, stronger effect = lower value",0.652 (inactive)
same,normalized growth,"S. cerevisiae deletion strains, locus YNL067W, strain RPL9B, stronger effect = lower value",0.837 (active)
same,normalized growth,"S. cerevisiae deletion strains, locus YNL128W, strain TEP1, stronger effect = lower value",0.942 (inactive)
same,normalized growth,"S. cerevisiae deletion strains, locus YNL153C, strain GIM3, stronger effect = lower value",0.891 (inactive)
same,normalized growth,"S. cerevisiae deletion strains, locus YNL183C, strain NPR1, stronger effect = lower value",0.88 (inactive)
same,normalized growth,"S. cerevisiae deletion strains, locus YNL233W, strain BNI4, stronger effect = lower value",0.78 (active)
same,normalized growth,"S. cerevisiae deletion strains, locus YNL250W, strain rad50, stronger effect = lower value",0.9 (inactive)
same,normalized growth,"S. cerevisiae deletion strains, locus YNL271C, strain bni1, stronger effect = lower value",0.916 (active)
same,normalized growth,"S. cerevisiae deletion strains, locus YNL298W, strain CLA4, stronger effect = lower value",0.884 (active)
same,normalized growth,"S. cerevisiae deletion strains, locus YNL307C, strain MCK1, stronger effect = lower value",0.29 (active)
same,normalized growth,"S. cerevisiae deletion strains, locus YNL322C, strain KRE1, stronger effect = lower value",0.947 (inactive)
same,normalized growth,"S. cerevisiae deletion strains, locus YNR052C, strain pop2, stronger effect = lower value",0.899 (active)
same,normalized growth,"S. cerevisiae deletion strains, locus YOL006C, strain TOP1, stronger effect = lower value",0.359 (active)
same,normalized growth,"S. cerevisiae deletion strains, locus YOL012C, strain htz1",0.77 (inactive)
same,normalized growth,"S. cerevisiae deletion strains, locus YOL147C, strain pex11, stronger effect = lower value",0.854 (active)
same,normalized growth,"S. cerevisiae deletion strains, locus YOR061W, strain CKA2, stronger effect = lower value",0.937 (inactive)
same,normalized growth,"S. cerevisiae deletion strains, locus YOR069W, strain VPS5, stronger effect = lower value",0.979 (inactive)
same,normalized growth,"S. cerevisiae deletion strains, locus YOR136W, strain idh2, stronger effect = lower value",0.922 (inactive)
same,normalized growth,"S. cerevisiae deletion strains, locus YOR144C, strain elg1, stronger effect = lower value",0.92 (active)
same,normalized growth,"S. cerevisiae deletion strains, locus YOR184W, strain ser1, stronger effect = lower value",0.684 (active)
same,normalized growth,"S. cerevisiae deletion strains, locus YOR231W, strain MKK1, stronger effect = lower value",0.918 (inactive)
same,normalized growth,"S. cerevisiae deletion strains, locus YOR316C, strain cot1, stronger effect = lower value",0.916 (active)
same,normalized growth,"S. cerevisiae deletion strains, locus YPL055C, strain LGE1, stronger effect = lower value",0.767 (inactive)
same,normalized growth,"S. cerevisiae deletion strains, locus YPL241C, strain CIN2, stronger effect = lower value",0.959 (inactive)
same,normalized growth,"S. cerevisiae deletion strains, locus YPL256C, strain CLN2, stronger effect = lower value",0.939 (inactive)
same,normalized growth,"S. cerevisiae deletion strains, locus YPR119W, strain clb2, stronger effect = lower value",0.919 (active)
same,normalized growth,"S. cerevisiae deletion strains, locus YPR141C, strain kar3, stronger effect = lower value",0.944 (inactive)
same,normalized growth,"S. cerevisiae deletion strains, locus YPR163C, strain tif3, stronger effect = lower value",0.634 (active)
same,normalized growth,"S. cerevisiae deletion strains, locus YPR167C, strain met16, stronger effect = lower value",0.916 (active)
same,normalized growth,"S. cerevisiae deletion strains, strain wtn01, stronger effect = lower value",0.832 (active)
same,normalized growth,"S. cerevisiae strains, strain wild type, stronger effect = lower value",0.895 (active)
